Measurements as given in PubChem BioAssay (NCATS).
Results filed as inconclusive are left out. Calls of active or inactive are those of the source. Calls follow the shape of the dose curve; as a rule, active = well fitted inhibition curve with a large enough effect in the signal ratio, with a control signal flat (not every such curve was filed as active); inconclusive = small, poorly fitted or top-dose-only effect, or effect the other way, or a change in a side signal; inactive = flat fitted curve, though single readings scatter; the % refers to the signal ratio.

biological target: Glucocorticoid receptor (Homo sapiens) (UniProt P04150); assay: qHTS assay for small molecule antagonists of glucocorticoid receptor signaling (AID 588533); conditions: HeLa MMTV-bla, GRE beta-lactamase ratio, antagonist mode, 18 h; series mostly up to 76.8 µM; activity change, negative = inhibition: at the top concentration
Sequence (P04150 whole entry, looked up): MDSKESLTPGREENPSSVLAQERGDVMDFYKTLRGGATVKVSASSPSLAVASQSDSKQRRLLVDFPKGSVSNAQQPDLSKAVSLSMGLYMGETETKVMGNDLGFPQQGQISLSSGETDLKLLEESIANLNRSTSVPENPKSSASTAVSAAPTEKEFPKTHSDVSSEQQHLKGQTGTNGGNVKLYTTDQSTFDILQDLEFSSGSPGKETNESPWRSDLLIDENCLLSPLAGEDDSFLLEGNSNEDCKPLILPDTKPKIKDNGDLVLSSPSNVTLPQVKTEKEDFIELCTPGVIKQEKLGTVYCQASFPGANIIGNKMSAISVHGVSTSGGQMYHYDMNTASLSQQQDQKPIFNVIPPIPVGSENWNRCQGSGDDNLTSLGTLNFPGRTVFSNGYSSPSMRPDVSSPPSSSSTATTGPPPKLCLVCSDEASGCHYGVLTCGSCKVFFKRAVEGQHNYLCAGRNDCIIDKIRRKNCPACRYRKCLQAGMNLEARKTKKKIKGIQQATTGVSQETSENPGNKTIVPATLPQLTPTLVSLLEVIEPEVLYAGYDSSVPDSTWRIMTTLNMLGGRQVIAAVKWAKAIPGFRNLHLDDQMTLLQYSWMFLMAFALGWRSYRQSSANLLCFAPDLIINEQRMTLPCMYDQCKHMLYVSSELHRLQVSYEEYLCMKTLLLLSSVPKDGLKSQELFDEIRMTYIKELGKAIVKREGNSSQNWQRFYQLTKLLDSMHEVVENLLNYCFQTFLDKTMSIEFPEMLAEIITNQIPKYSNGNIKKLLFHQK
From the text: NIH Chemical Genomics Center [NCGC] U.S. Environmental Protection Agency [EPA] National Institutes of Environmental Health Sciences [NIEHS] National Toxicology Program [NTP] NCGC Assay Overview The Glucocorticoid receptor (GR), a nuclear receptor subfamily member and its natural ligands includes […] etc. The GR is a validated drug target for inflammation. GR ligands such as dexamethasone are clinically available as anti-inflammatory drugs. Glucocorticoids implicate a role in carbohydrate, protein and lipid metabolisms and programmed cell death. They are also a component of many chemotherapy regimens for the treatment of leukemias, lymphomas, and myelomas because of their role in the induction of apoptosis.
NCGC Assay Protocol Summary Using a beta-lactamase reporter-gene under control of glucocorticoid response element (GRE), a cell-based assay [CellSensor MMTV-bla HeLa cell line assay developed by Invitrogen] was used to measure GR ligands signaling. CellSensor MMTV-bla HeLa cells were used with assay medium containing 1% charcoal/dextran treated FBS, 0.1 mM NEAA, 1 mM sodium pyruvate and 25mM HEPES. The assay was performed in clear bottom black Greiner 1536-well plates. Library compounds were measured for their ability to inhibit the reporter gene activity. Compounds were screened in a titration series in 1536-well format. […] Data was normalized relative to Dexamethasone control (2 nM, 100%), and DMSO only wells (basal, 0%). Concentration-response titration points for each compound were fitted to the Hill equation yielding concentrations of half-maximal inhibition (IC50) and maximal response (efficacy) values. qHTS protocol for GR beta-lactamase assay in antagonist mode [Step] [Parameter] [Value] [Description] 1. Reagent; 5 uL; 1500 cells/well 2. Incubation; 37 C for 3-5 hrs 3. Compounds; 23 nL; 0.59 nM to 92 uM 4. […] Agonist (Stimulator); 1uL; Dexamethasone at 2 nM (final) concentration 6. Incubation; 37 C for 18 hrs 7. Detection reagent; 1 uL of CCF4-dye 8. Incubation; RT for 2 hrs 9. Detection; Fluorescence; Envision plate reader
% is scaled to controls: 0 for no effect and ±100 for the full control effect.

Structure (SMILES) | Potency | activity change, negative = inhibition
CC(C)(Sc1ccc(CCN(CCCCC2CCCCC2)C(=O)NC2CCCCC2)cc1)C(=O)O | 20 µM (active) | 
NC(=O)c1cnccn1 |  | 10.8% (inactive)
CC(=O)Oc1ccccc1C(=O)O | inactive | 
C[C@]12CCC(=O)C=C1CC[C@@H]1[C@@H]2[C@@H](O)C[C@@]2(C)[C@H]1CC[C@]2(O)C(=O)CO |  | 22.7% (inactive)
Cn1cnc([N+](=O)[O-])c1Sc1ncnc2nc[nH]c12 |  | 29.9% (inactive)
CCCC(CCC)C(=O)O |  | -41.8% (inactive)
NC[C@H](O)c1ccc(O)c(O)c1 |  | 11.2% (inactive)
O=c1[nH]cnc2[nH]ncc12 |  | -18.3% (inactive)
Cc1ccccc1C(OCCN(C)C)c1ccccc1 (stereo unspecified) |  | 4.97% (inactive)
O=NN(CCCl)C(=O)NCCCl |  | 29.4% (inactive)
O=C1CCC(N2C(=O)c3ccccc3C2=O)C(=O)N1 (stereo unspecified) |  | 10.5% (inactive)
